Residues, ends and D or L forms follow the SMILES beside them. *: point of attachment. CH2Cl = ClC*
Assays:
Conditions in all cases: Compound concentration 20.0 uM
[1] = biological target: Tyrosine-protein kinase ABL1 (Homo sapiens) (UniProt P00519)
[2] = biological target: Bromodomain-containing protein 4 (Homo sapiens) (UniProt O60885)
[3] = biological target: Cyclin-dependent kinase 2 (Homo sapiens) (UniProt P24941)
[4] = biological target: Casein kinase I isoform delta (Homo sapiens) (UniProt P48730)
Sequence of Casein kinase I isoform delta (Homo sapiens) (P48730 whole entry, looked up, canonical isoform): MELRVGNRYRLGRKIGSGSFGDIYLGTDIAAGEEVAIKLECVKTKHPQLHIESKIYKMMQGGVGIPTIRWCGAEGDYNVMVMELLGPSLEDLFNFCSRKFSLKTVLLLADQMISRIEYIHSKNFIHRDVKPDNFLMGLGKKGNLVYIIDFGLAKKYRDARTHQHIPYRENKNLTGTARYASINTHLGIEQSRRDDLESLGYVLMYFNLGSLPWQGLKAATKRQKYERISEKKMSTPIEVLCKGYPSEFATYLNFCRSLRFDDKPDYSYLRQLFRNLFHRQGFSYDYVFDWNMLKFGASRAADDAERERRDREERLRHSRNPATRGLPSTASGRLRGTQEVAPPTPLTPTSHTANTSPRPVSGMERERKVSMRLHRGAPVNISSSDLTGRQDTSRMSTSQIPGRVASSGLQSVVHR

[5] = biological target: Glycogen synthase kinase-3 beta (Homo sapiens) (UniProt P49841)
Sequence of Glycogen synthase kinase-3 beta (Homo sapiens) (P49841 whole entry, looked up): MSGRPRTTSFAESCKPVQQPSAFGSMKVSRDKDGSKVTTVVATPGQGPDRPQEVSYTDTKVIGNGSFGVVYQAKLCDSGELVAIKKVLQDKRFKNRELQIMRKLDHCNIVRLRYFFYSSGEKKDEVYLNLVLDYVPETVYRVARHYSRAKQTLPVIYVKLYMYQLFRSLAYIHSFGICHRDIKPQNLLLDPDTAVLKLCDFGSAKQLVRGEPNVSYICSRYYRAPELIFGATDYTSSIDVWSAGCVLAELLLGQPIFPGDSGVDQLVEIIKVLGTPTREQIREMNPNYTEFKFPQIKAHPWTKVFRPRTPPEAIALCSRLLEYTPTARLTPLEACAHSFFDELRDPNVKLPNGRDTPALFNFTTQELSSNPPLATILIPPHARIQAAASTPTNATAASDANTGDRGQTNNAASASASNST

[6] = biological target: Mitogen-activated protein kinase 1 (Homo sapiens) (UniProt P28482)
Sequence of Mitogen-activated protein kinase 1 (Homo sapiens) (P28482 whole entry): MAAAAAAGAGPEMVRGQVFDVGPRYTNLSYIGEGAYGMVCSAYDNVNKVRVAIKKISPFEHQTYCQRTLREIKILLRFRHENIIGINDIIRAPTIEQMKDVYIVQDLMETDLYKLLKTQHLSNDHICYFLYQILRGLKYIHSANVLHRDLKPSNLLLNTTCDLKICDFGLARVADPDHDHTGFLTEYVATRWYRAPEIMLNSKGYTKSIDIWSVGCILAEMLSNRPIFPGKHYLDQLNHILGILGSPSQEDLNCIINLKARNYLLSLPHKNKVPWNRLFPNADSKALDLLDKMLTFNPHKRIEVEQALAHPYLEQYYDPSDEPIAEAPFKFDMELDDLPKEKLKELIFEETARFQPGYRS

[7] = biological target: T1, Aurora kinase A (Homo sapiens) (UniProt O14965)
T1 sequence (whole entry): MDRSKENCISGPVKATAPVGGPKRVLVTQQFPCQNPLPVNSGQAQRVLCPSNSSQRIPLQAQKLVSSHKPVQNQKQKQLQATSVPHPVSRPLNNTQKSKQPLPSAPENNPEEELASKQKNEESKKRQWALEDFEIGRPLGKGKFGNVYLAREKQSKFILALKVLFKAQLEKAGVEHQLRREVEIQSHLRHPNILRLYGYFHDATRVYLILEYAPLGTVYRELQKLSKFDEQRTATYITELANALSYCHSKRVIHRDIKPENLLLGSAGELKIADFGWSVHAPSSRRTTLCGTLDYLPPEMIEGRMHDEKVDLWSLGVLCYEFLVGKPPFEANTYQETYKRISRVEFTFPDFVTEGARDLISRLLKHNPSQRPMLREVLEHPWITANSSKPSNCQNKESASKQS

[8] = biological target: T2, Transcription intermediary factor 1-alpha (Homo sapiens) (UniProt O15164)
T2 sequence (whole entry): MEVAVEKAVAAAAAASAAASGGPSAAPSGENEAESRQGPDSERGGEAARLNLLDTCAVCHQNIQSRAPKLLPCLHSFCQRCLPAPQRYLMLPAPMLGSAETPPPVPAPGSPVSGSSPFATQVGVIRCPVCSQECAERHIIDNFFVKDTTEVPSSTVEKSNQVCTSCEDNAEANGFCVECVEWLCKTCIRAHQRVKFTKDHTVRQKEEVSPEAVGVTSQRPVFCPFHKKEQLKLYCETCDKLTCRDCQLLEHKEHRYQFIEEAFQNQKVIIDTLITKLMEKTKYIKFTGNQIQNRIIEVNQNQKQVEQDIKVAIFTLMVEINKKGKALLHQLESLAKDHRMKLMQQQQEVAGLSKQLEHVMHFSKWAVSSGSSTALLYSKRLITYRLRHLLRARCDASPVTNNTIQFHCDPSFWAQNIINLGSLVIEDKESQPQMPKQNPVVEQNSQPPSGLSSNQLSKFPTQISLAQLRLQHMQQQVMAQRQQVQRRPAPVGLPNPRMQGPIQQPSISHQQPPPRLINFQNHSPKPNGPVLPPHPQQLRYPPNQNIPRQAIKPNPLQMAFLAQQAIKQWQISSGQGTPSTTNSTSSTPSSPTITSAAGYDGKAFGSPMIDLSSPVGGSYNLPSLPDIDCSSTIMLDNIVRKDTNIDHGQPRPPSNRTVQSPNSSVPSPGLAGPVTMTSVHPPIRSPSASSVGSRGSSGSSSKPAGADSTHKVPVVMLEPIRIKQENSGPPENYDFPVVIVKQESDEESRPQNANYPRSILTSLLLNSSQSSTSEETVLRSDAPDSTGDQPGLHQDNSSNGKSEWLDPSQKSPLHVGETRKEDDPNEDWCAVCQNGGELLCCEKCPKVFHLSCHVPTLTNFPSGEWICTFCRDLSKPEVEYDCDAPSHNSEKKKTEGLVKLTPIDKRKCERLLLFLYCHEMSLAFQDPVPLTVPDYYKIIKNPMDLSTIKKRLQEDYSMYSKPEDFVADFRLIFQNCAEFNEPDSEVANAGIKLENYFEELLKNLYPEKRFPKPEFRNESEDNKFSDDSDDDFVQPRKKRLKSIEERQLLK

Sequence of Tyrosine-protein kinase ABL1 (Homo sapiens) (P00519 whole entry): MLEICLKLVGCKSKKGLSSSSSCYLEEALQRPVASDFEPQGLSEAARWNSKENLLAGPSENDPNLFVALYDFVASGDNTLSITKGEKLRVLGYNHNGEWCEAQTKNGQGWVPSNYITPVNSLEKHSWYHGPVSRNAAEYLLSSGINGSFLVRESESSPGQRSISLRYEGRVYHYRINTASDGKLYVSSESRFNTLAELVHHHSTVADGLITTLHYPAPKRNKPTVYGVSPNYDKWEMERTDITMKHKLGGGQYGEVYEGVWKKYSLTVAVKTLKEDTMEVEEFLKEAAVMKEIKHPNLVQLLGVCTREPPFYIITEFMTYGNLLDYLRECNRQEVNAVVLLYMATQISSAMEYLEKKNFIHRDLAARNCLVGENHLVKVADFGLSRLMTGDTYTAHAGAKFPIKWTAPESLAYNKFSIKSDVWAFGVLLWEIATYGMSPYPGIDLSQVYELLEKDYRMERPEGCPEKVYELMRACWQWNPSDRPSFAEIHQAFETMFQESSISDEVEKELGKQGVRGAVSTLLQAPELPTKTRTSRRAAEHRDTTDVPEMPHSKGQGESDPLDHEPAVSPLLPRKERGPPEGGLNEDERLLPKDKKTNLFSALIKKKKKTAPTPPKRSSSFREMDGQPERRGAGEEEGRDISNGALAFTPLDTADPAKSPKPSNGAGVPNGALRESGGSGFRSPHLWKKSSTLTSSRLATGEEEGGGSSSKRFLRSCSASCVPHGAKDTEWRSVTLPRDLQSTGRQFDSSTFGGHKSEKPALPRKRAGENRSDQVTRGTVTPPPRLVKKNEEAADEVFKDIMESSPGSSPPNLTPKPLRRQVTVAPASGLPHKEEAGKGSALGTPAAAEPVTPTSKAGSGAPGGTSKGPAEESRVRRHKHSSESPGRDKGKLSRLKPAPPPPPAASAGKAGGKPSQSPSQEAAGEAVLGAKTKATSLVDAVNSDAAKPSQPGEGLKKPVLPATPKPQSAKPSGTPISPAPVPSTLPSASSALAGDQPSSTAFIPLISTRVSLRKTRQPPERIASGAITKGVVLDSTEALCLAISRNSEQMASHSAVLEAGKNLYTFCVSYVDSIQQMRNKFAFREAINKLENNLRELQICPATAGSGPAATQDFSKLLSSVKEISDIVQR

Compound	ΔTm [1] [°C]	ΔTm [2] [°C]	ΔTm [3] [°C]	ΔTm [4] [°C]	ΔTm [5] [°C]	ΔTm [6] [°C]	ΔTm [7] [°C]	ΔTm [8] [°C]
C[C@@H](Nc1nc2c(cnn2C2CCCC2)c(=O)[nH]1)C(=O)N1CC[C@H](F)C1	0.58	-2.88	0.63	-0.33	1.37	0.07	-2	0.97
CC[C@H](C)[C@H](NC(=O)[C@H](CCC(=O)O)NC(=O)[C@@H](NC(C)=O)C(C)C)C(=O)N[C@H](C=O)CC(=O)O (Ac-VEID-aldehyde)	-0.05	-2.59	-0.23	-0.08	-0.35	-0.47	-1.47	-0.43
CCn1c(=S)[nH]c2cc3c(NCc4ccccc4N4CCC(CO)CC4)ncnc3cc21	0.75	4.86	-0.14	0.33	-0.82	0.17	-1.92	-0.23
O=C(Nc1cc(C(F)F)ns1)Nc1cc(F)ncc1CO	0.52	-1.44	0.5	-0.49	1.08	0.14	-1.82	0.59
O=C(O)/C(S)=C/c1ccc(I)cc1	0.07	-3.45	-1.16	-0.16	-8.42	-1.42	0.99	-0.27
CCNC(=O)/C=C/c1cccc(Br)c1	0.39	-0.78	0.01	-0.27	-0.4	-0.04	-2.22	-0.12
O=C(C[C@@H](C(F)F)n1ccc(F)n1)N1CCC(O)(Cn2cnc3c(cnn3-c3ccc(F)cc3)c2=O)CC1	0.8	-3.01	0.2	0.03	-0.6	0.27	-2.33	1.94
Cn1nc2c(=O)n(CC3(O)CCN(C(=O)C[C@H](c4ccccc4)C(F)(F)F)CC3)cnc2c1-c1ccc(CN)cc1	0.68	-2.51	0.12	-0.82	-0.57	0.17	-1.86	-0.47
O=C(C1CC1)N1CCN(Cn2sc3ccccc3c2=O)CC1	-7.31	-4.76	-3.3	-0.26	0	-4.19	-1.92	0
CC(=O)N[C@@H](Cc1ccccc1)C(=O)N[C@@H](CC(C)C)C(=O)N[C@H](C(=O)N[C@@H](CC(=O)O)C(=O)CCl)[C@@H](C)O (Ac-FLTD-CH2Cl)	0.28	-2.88	0.03	0.15	-0.18	-0.16	-0.89	-0.91
Cc1ccc2c(c1)nc(/C=C/c1cccc3cccnc13)n2-c1cccc(OCCCN2CCN(C)CC2)c1	0.62	-5.41	-0.28	-0.14	-0.72	0.14	-2.49	1.41
CN(C)CC(c1ccc(O)cc1)C1(O)CCCCC1 (centres undefined)	0.19	-2.16	0.04	-0.35	-1.41	0.1	-1.27	0.3
COc1ccc(Cc2nc(O)c3c(C)nc([C@@H](CCCc4ccccc4)[C@@H](C)O)n3n2)cc1OC	-0.12	-2.72	0	-0.14	1.15	0.16	-1.36	-0.56
O=C(Cc1ccccc1)c1cc(O)c(O)c([N+](=O)[O-])c1	0.39	-1.83	0.33	-0.3	-0.88	0.35	0	1.83
Nc1cc(F)ccc1NC(=O)c1ccc(CNC(=O)/C=C/c2cccnc2)cc1	0.72	-1.97	-0.55	0.17	-1.09	-3.81	-0.25	-1.2
CNc1cc(-c2cccc(Cl)c2Cl)nc(N)n1	0.38	-2.61	0.11	-0.27	-0.04	0.22	-2.02	0.28
Cc1cc2cc(NS(=O)(=O)c3ccc(C#N)cc3)ccc2n(C)c1=O	0.57	-0.91	0.09	0.09	0.03	-3	-1.09	0.17
Cc1c(NC(=O)c2cc(C(N)=O)nc3cc(F)ccc23)c(C(F)(F)F)nn1Cc1ccc(C#N)cc1	0.61	-2.09	0.06	0.03	0.78	0.34	-2.13	1.34
O=c1[nH][nH]c(=O)c2cc(OCc3ccsc3)ccc12	1.93	-2.87	0.73	-0.03	0.96	0.65	-1.5	0.51
CC(C)(C)OC(=O)N1CCN(C(=O)n2cc(-c3ccc(OC(F)(F)F)cc3)nn2)C(Cc2ccccc2)C1 (centres undefined)	0.06	-0.12	0.53	-0.73	-0.69	-0.4	-1.5	-0.53
CC(=O)N[C@@H](Cc1ccc(O)cc1)C(=O)N[C@H](C(=O)N[C@@H](C)C(=O)N[C@H](C=O)CC(=O)O)C(C)C	0.25	-2.08	0.16	0.05	-0.9	-0.12	-1.08	-0.33
NS(=O)(=O)c1cc(-c2nnn[nH]2)c(NCc2cccs2)cc1Cl	0.69	-1.05	1.03	0.19	1.34	0.84	-1.94	0
CCCOc1ccc(CCc2nc3cc(-c4c(C)noc4C)ccc3n2CCN2CCOCC2)cc1	0.14	0.27	-1.68	0.28	1.16	0.33	-1.97	-1.29
